# This is a sample that favours compounds with a hit; in the whole collection about 12% have one here.
# Sfp inh: qHTS Assay for Inhibitors of Bacillus subtilis Sfp phosphopantetheinyl transferase (PPTase) | Biochemical Sfp PPTase activity, qHTS | Potency, µM, inactives show largest response in the series, negative = inhibition, actives largely listed as inhibitors | actives 3.5% (n = 310,000);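 also: the enzyme is Sfp with the accession as filed and its product quenches rhodamine fluorescence; 0% = enzyme reaction without inhibitor and -100% = no enzyme wells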
#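 Reaction rates are the 30-min fluorescence difference (ex 525, em 598 nm) in wells containing 15 nM Sfp, 5 uM rhodamine-CoA and 12.5 uM BHQ-2-YbbR at pH 7.6 with 10 mM MgCl2.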
# BAZ2B block: qHTS Assay for Inhibitors of BAZ2B; Potency, µM (series often up to 114 µM), without a hit: at the top dose activity change, negative = inhibition, hits mostly inhibitors; AlphaScreen BAZ2B-H3K14Ac peptide displacement; actives 4.4% (n = 360,000); also: % is scaled to controls: 0 for no effect and ±100 for the full control effect; nearly all actives have a fitted effect of over 60% in size
#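 Compounds, titrated to a top concentration of 110 uM, were incubated 30 min at room temperature with preformed BAZ2B/acetyl-K14 H3 peptide complex (50 nM each). Proximity signal was measured by AlphaScreen after 20 min with beads.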
# HP1b binding inh: HTS for Inhibitors of HP1-beta Chromodomain Interactions with Methylated Histone Tails. Chromobox protein homolog 1 (Homo sapiens), P83916. AlphaScreen HP1-beta / biotin-H3K9me3 peptide binding. Potency, µM (doses to about 114 µM), without a hit: top-dose activity change, negative = inhibition, most hits filed as inhibitors. actives 0.56% (n = 390,000). AID 540317, 2011; also: nearly all actives have a fitted effect of over 70% in size
#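 AlphaScreen: HP1-beta (50 nM) preformed 30 min with biotin-H3(1-18)K9me3 peptide (50 nM) in PBS pH 7.4, 0.01% Tween-20. Compound added for 30 min at RT, then streptavidin donor/nickel chelate acceptor beads (10 ug/mL) for 30 min.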
# PLK1 PBD block: qHTS for Inhibitors of PLK1-PDB (polo-like kinase 1 - polo-box domain): Primary Screen; Plk1 PBD binding of FITC phosphopeptide, fluorescence polarization; AID 720504, 2013; Potency, µM, for the others: max response, negative = inhibition, hits mostly inhibitors; actives 2.8% (n = 360,000); also: series mostly up to about 57 µM; % is scaled to controls: 0 for no effect and ±100 for the full control effect; nearly all actives have a fitted effect of over 65% in size
# G9a block: qHTS Assay for Inhibitors of Histone Lysine Methyltransferase G9a. Histone-lysine N-methyltransferase EHMT2 (Homo sapiens), Q96KQ7. G9a H3K9 monomethylation, AlphaScreen, 2 h. Potency, µM (doses to about 102 µM), for inactives: at the top dose activity, negative = inhibition, most hits filed as inhibitors. actives 8.8% (n = 350,000). AID 504332, 2011; also: % is scaled to controls: 0 for no effect and ±100 for the full control effect; nearly all actives have a fitted effect of over 75% in size
#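 Methyltransferase reactions run at room temperature for 2 h (20 nM enzyme, 500 nM biotin-H3K9 peptide, 20 uM SAM) after a 15 min compound preincubation; product detected by AlphaScreen beads and anti-H3K9me1 antibody.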
# JMJD2A Tudor inh: qHTS Assay for Inhibitors of JMJD2A-Tudor Domain. AlphaScreen JMJD2A-Tudor / H3K4me3 peptide binding. Potency, µM (titrated, usually from 114 µM), for the others: top-dose activity change, negative = inhibition, most hits filed as inhibitors. actives 4.4% (n = 390,000); also: % is scaled to controls: 0 for no effect and ±100 for the full control effect; nearly all actives have a fitted effect of over 50% in size
# Starred values were filed as active, the others as inactive; ? = inconclusive; . = not tested or not shown; ! = not active in a repeat; [ ] = remark or other dose. Calls follow the shape of the dose curve; as a rule, active = well fitted curve in the direction sought with a large enough effect; inconclusive = small, poorly fitted or top-dose-only effect, or another doubt; inactive = no such curve, though single readings can be large; an effect the other way counts as inactive or inconclusive. Potency is read from the fitted curve at half-maximal effect.
SMILES,Sfp inh,BAZ2B block,HP1b binding inh,PLK1 PBD block,G9a block,JMJD2A Tudor inh
CCCCCN1C(=O)c2cc(OC)ccc2[C@@]2(C(=O)OCC)Cc3cc(Cl)ccc3[C@@H]12,.,.,.,4.74µM*,.,.
CC(C)(C)OC(=O)C(Br)CCBr (stereo not given),-9.9%,.,.,.,.,.
CCCOc1ccc(C(C)=O)cc1Cc1c(O)[nH]c(=S)[nH]c1=O,?,12.8%,1.4%,29.9µM*,.,-22.4%
COc1cccc(NC(=O)Cn2c(-c3nonc3N)nc3ccccc32)c1,.,1.1%,42.5%,.,-1.5%[59 µM],-5.9%
O=C(O)c1nn(Cc2ccc(Cl)c(Cl)c2)c2ccccc12,7.7%,.,.,.,.,.
Cc1c(C=O)c2ccccc2n1Cc1ccc(F)cc1,12.9%,-0.6%,48.6%,-0.2%,18.0%,0.8%[11.4 µM]
Cn1cccc1/C=C1/C(=O)NC(=O)N(Cc2ccc(F)cc2)C1=O,-15.1%,44.7µM*,10.2%,?,39.8µM*,-32.2%
CCN1C(=O)NC(=O)/C(=C\c2cn(CC(=O)N3CCCC3)c3ccccc23)C1=O,56.2µM*,2.3%,14.9%,?,-44.8%,-14.1%
O=c1c2ccccc2nc(/C=C/c2cccnc2)n1Cc1ccccc1,31.6µM*,10µM*,?,-10.8%,.,22.4µM*
O=C1NC(=O)C(=CCc2ccccc2)C(=O)N1,.,.,62.2%,0.0%,.,-7.6%
CC12C=CC(=O)C=C1CCC1C2=CCC2(C)C1CC[C@@H]2C(=O)CN1CCN(c2cc(N3CCCC3)nc(N3CCCC3)n2)CC1 (stereo not given in full),?,.,.,.,12.6µM*,.
CCOC(=O)c1cnc(N2CC2)nc1N,.,.,13.1%[57 µM],-1.8%,.,-20.7%
CCN(CC)/[N+]([O-])=N/O,-8.2%,.,.,.,-37.5%[2.33 µM],.
C/C=C/C/C=C/CCC(=O)[C@H]1O[C@H]1C(N)=O,6.7%,.,.,.,?,.
Cc1ccc(-c2nc3c(=O)n(C)c(=O)nc-3n(C)n2)cc1,.,.,5.8%[57 µM],.,.,10.0%[57.1 µM]
C=CCN1C(=O)NC(=O)/C(=C/c2cccn2C)C1=O,-28.3%,1.1%[57.1 µM],17.2%,29.9µM*,50.1µM*,-16.9%
CC(C)c1ccc2oc(-c3ccc(NC(=O)c4cc5ccccc5o4)cc3)nc2c1,.,5.9%,35.5%,.,3.6%[59 µM],9.2%
c1ccc2c(N3CCNCC3)cccc2c1,-9.0%,.,51.0%,-6.8%,16.8µM*!,-15.9%
NS(=O)(=O)c1ccc(N=Nc2c(O)[nH]c(=S)[nH]c2=O)cc1,-7.6%,-14.6%,21.7%,-2.7%,.,1.1%
N#Cc1ccccc1NC(=O)c1cccn(Cc2ccccc2)c1=O,.,2.0%,33.5%,.,0.8%[59 µM],6.2%
C=C(C)C1Cc2c(ccc3c(=O)c4c(oc23)COc2cc(OC)c(OC)cc2-4)O1 (stereo not given),-6.5%,.,.,.,.,.
O=C1C=CC(=O)c2c1ccc1c2ccc2ccccc21,3.55µM*,.,.,.,5.01µM*,.
O=[N+]([O-])c1ccc(CN2CCN(c3ccc(Cl)cc3)CC2)o1,79.4µM*,44.7µM*,?,4.8%,.,17.8µM*
C[C@](O)(CS(=O)(=O)c1ccc(F)cc1)C(=O)Nc1ccc(C#N)c(C(F)(F)F)c1,11.8%,.,.,.,?,.
CCOC(=O)c1c(C)n(COCCO)c2ccc(O)cc12,0.0%,7.3%,12.6%,-5.4%,-5.9%,-13.4%
SMILES,Sfp inh,BAZ2B block,HP1b binding inh,PLK1 PBD block,G9a block,JMJD2A Tudor inh
CC(C)c1ccc(Oc2cccc3c2S(=O)(=O)N(C2CCCC2)CC(COCc2ccccc2)O3)cc1 (stereo not given),.,.,63.8%,-9.1%,.,-5.8%
COc1cc(-c2ccc(-[n+]3nc(-c4ccccc4)nn3-c3ccc([N+](=O)[O-])cc3)c(OC)c2)ccc1-[n+]1nc(-c2ccccc2)nn1-c1ccc([N+](=O)[O-])cc1,7.8%,.,.,.,?,.
COc1cccc(-n2c(CNC(=O)OC(C)(C)C)n[nH]c2=S)c1,50.1µM*,32.0%,30.0%,-9.0%,28.2µM*,10µM*
NC(=O)C1=CN(C2OC(COP(=O)(O)OP(=O)(O)OC[C@H]3O[C@@H](n4cnc5c(N)ncnc54)[C@H](OP(=O)(O)O)[C@H]3O)C(O)C2O)C=CC1 (stereo not given in full),.,.,.,.,7.8%,.
C=CCn1c(O)c(/C(CC)=N/NC(=S)Nc2ccccc2)c(=O)[nH]c1=O,22.4µM*,-9.5%,17.6%,-14.2%,.,-10.3%
CC[N+](C)(CC)CCCCOc1ccc2c(c1)C(=O)c1cc(OCCCC[N+](C)(CC)CC)ccc1-2,14.1µM*,?,?,10.6µM*,31.6µM*,22.4µM*
COc1cc(/C=N/NP(=S)(c2ccccc2)c2ccccc2)ccc1O,-24.1%,-35.3%,-39.1%,?,44.7µM*,?
O=C1OC(c2cc(I)c(O)c(I)c2)(c2cc(I)c(O)c(I)c2)c2ccccc21,39.8µM*,.,.,.,7.08µM*,.
CN1CCN(c2ncc3ncc(=O)n(C)c3n2)CC1,-9.0%,.,.,.,-3.1%[0.501 µM],.
COC(=O)[C@@H]1C[C@@]2(O)[C@@H](O)[C@@H](O)[C@@H](O)C[C@H]2N1Cc1cccnc1,39.5%,.,.,.,.,.
CCc1ccc(N2C(=O)NC(=O)/C(=C\C=C\c3ccco3)C2=O)cc1,50.1µM*,44.7µM*,9.7%,1.34µM*,-128.3%[59 µM],-28.6%
CC1=NN(c2ccccc2)C(=O)C1/C=C1/C(=O)NC(=O)N(c2cc(C)cc(C)c2)C1=O (stereo not given),3.1%,?,-2.1%,-17.3%,?,?
O=[N+]([O-])c1cc(-c2ccc([As](=O)(O)O)cc2)ccc1[As](=O)(O)O,-2.1%,?,.,.,50.1µM*,.
CN1CCc2nc3sc(C(=O)NC4CC4)c(N)c3cc2C1,31.6µM*,?,17.2%,-0.6%,8.91µM*,?
COc1ccc2c(c1)c(=O)c(C(=O)c1ccc(Cl)cc1)cn2CC(=O)Nc1ccc2c(c1)OCCO2,.,-1.2%,52.4%,.,18.8%[59 µM],-3.0%
COC12CCC3(CC1C(C)(O)C(C)(C)C)[C@H]1Cc4ccc(O)c5c4[C@@]3(CCN1CC1CC1)C2O5 (stereo not given in full),.,.,25.5%,-3.5%,.,-33.8%
CN1C(=O)N(C)C(=O)C2(Cc3ccccc3N3CCOCC32)C1=O (stereo not given),19.6%,-12.8%,36.8%,-2.5%,-3.2%[12.7 µM],-15.0%
CN(C)c1ccc(NC(=O)c2sc3nc4c(cc3c2N)N2CCC4CC2)cc1,.,?,13.6%,.,5.01µM*,-19.4%
CCN1CCN(c2ccc(N)cc2)CC1,4.7%,-18.2%,3.3%,0.5%,39.8µM*,-28.3%
CCOC(=O)[C@]12Cc3cc(OC)c(OC)cc3[C@H]1N(Cc1ccccc1)C(=O)c1ccccc12,.,.,19.7%,-11.2%,.,-25.7%
c1ccc2c(c1)cc1ccc3cccc4ccc2c1c34,.,.,146.9%,-1.8%,.,87.7%
Cc1noc(C(=O)Nc2sc3c(c2C#N)CCC3)c1Cl,-24.8%,-33.6%,-3.6%,23.8µM*,44.7µM*,-28.3%

# From PubChem BioAssay
